Screens deposited in PubChem by National Center for Advancing Translational Sciences (NCATS).
GPT2 inh: blocks human glutamate pyruvate transaminase 2; Potency, µM (highest dose often 57.7 µM), usual class: inhibitors; Recombinant GPT2, coupled pyruvate oxidase/HRP Amplex Red fluorescence; 100,000 compounds, 0.25% hits; AID 1671188; further: nearly all actives have a fitted effect of over 60% in size
Target sequence (Q8TD30 whole entry, looked up): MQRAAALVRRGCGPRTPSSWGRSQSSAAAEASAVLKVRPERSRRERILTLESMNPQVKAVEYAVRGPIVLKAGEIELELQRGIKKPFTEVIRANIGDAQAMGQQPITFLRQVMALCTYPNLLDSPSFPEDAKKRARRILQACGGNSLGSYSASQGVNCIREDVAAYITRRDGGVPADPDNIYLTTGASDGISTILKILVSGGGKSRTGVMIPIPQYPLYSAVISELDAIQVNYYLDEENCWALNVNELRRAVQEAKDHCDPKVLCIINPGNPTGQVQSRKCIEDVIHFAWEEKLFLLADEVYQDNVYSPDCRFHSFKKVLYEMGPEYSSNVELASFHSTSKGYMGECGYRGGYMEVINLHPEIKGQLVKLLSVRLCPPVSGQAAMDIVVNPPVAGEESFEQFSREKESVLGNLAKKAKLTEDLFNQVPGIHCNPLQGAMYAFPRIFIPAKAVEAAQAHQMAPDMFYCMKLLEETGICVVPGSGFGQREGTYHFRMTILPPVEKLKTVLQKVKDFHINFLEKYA
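GPT2 10ng/uL, a-KG 250uM, L-Ala 2mM, HEPES pH7.5 + 0.0001% Tween; 30 min RT. Then Amplex mix (PO/HRP/ThPP), 30 min RT dark, fluorescence. AOA 50uM used as positive control.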
Luciferase inh: inhibitors of firefly (Photinus pyralis) luciferase; AID 1347043; 76,000 compounds, 2.5% hits; Potency, µM (top dose mostly 115 µM), actives largely listed as inhibitors; purified P. pyralis luciferase, luminescence, biochemical; further: nearly all actives have a fitted effect of over 65% in size
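Cell-free enzyme assay, 10nM P. pyralis luciferase, luciferin and ATP each at 10uM. Inhibition profiled over a 6-point titration, read as luminescence.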
NPR1 antag: human Npr1 receptor antagonism. HEK293 hNpr1 GloSensor cGMP, ANP-stimulated luminescence. Potency, µM (doses to about 46.3 µM), hits mostly inhibitors. AID 1347048. P16066. 76,000 compounds, 1.6% hits; calls by dose curve; further: nearly all actives have a fitted effect of over 60% in size
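HEK293 cells stably expressing human Npr1 and cGMP GloSensor pGS-40F, loaded 2 h with 2% GloSensor reagent, given compound 30 min at room temperature. Luminescence read before and 20 min after 0.1 nM hNppA.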
HEK293 tox: kills HEK 293 cells; HEK 293 viability, ATP luminescence (CellTiter-Glo), 48-72 h; Potency, µM (highest dose often 115 µM), usual class: inhibitors; 94,000 compounds, 6.6% hits; AID 1345083; further: nearly all actives have a fitted effect of over 60% in size
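CellTiter-Glo luminescence (cellular ATP) was read after 48 or 72 hr of compound exposure at 37 degree Celsius. Cells were HEK 293 plated at 250 cells/well.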
3T3 cytotox: cytotoxic compounds in NIH 3T3 cells | 94,000 compounds, 4.3% hits | Potency, µM (highest dose often 96.7 µM), actives largely listed as inhibitors | NIH 3T3 viability, CellTiter-Glo ATP luminescence, 48-72 h; further: nearly all actives have a fitted effect of over 55% in size
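Cytotoxicity was measured by CellTiter-Glo ATP luminescence after 48 or 72 h compound exposure at 37 °C. Mouse NIH 3T3 fibroblasts were seeded at 400 cells/well and dosed by 23 nL pin transfer.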
Hits are given with their value. The list is not random: actives were taken first. Their share in the collection is about 10%. Unless noted, the call rests on the fitted dose curve; in most records, active means well fitted curve in the direction sought with a large enough effect; inconclusive means small, poorly fitted or top-dose-only effect, or another doubt; inactive means no such curve, though single readings can be large; an effect the other way counts as inactive or inconclusive.

Results for COc1cccc(Nc2cccc(CN3CCC(C)(NC(C)=O)C3)c2)c1 (configuration not stated) ?
GPT2 inh: inactive; Luciferase inh: 50µM; NPR1 antag: inactive; HEK293 tox: inconclusive; 3T3 cytotox: inconclusive

How did CC(C)(N)c1cn(CC2CCN(C(=O)NC3CCCCCC3)CC2)nn1 do in these assays?
GPT2 inh: inactive; Luciferase inh: inactive; NPR1 antag: inactive; HEK293 tox: inactive; 3T3 cytotox: inactive

Results for Cc1cccc(CNC(=O)c2noc(-c3ccc4c(c3)OCO4)n2)c1 ?
GPT2 inh: inactive; Luciferase inh: inconclusive; NPR1 antag: inactive; HEK293 tox: inconclusive; 3T3 cytotox: inconclusive

What do the screens show for `CC12CCC(=O)C=C1CCN(c1ccccc1)C2` (configuration not stated)?
HEK293 tox: inactive; 3T3 cytotox: inconclusive

How did CC(=O)N1CCN(c2nc(-c3c(C)noc3C)cc3cc(C(C)C)oc23)CC1 do in these assays?
GPT2 inh: inactive; Luciferase inh: inactive; NPR1 antag: inactive; HEK293 tox: inconclusive; 3T3 cytotox: 50µM

How did Cc1cccc(-c2cccc(CN3CCC(NC(=O)NC4CCCC4)CC3)c2)c1 do in these assays?
GPT2 inh: inactive; HEK293 tox: inactive; 3T3 cytotox: inconclusive

How did O=C1NC(=NC2CCCC2)C2(CCN(Cc3ccccc3)C2)N1c1cccnc1 (configuration not stated) do in these assays?
GPT2 inh: inactive; HEK293 tox: inactive; 3T3 cytotox: inconclusive

Results for CC1(C)[C@H](Cc2cc(COc3ccccc3)on2)C[C@@H]1NC(=O)NCc1ccccc1 ?
GPT2 inh: inactive; Luciferase inh: inactive; NPR1 antag: inconclusive; HEK293 tox: 63.1µM; 3T3 cytotox: inconclusive

Results for CCOCCNC(=O)C1CCCN(c2nccc(Nc3ccc(C)cc3)n2)C1 (configuration not stated) ?
GPT2 inh: inactive; HEK293 tox: inconclusive; 3T3 cytotox: inconclusive

Results for O=C(N[C@H]1CCN2C(=O)c3cc(-c4ccc(F)cc4F)ccc3NC(=O)[C@@H]2C1)c1cccs1 ?
GPT2 inh: inactive; Luciferase inh: inactive; NPR1 antag: inactive; HEK293 tox: inconclusive; 3T3 cytotox: inconclusive

What do the screens show for `COc1ccccc1-c1nnc2n1C(C(=O)NCc1ccc(F)cc1)CC2` (configuration not stated)?
GPT2 inh: inconclusive; HEK293 tox: inactive; 3T3 cytotox: inactive

What do the screens show for `COCCNc1ncc(-c2cccc(O)c2)c2c1OCC2`?
GPT2 inh: inactive; Luciferase inh: 28µM; NPR1 antag: inactive; HEK293 tox: inactive; 3T3 cytotox: inactive

Results for Cc1ccc(-c2cc(N3CCC(CNC(=O)c4ccc[nH]4)CC3)n[nH]2)cc1 ?
GPT2 inh: inconclusive; Luciferase inh: inconclusive; NPR1 antag: inactive; HEK293 tox: inconclusive; 3T3 cytotox: inconclusive

How did Cc1ccc(CN2C[C@H]3CN(Cc4ccc(OC(F)(F)F)cc4)CCN3C2=O)cc1 do in these assays?
GPT2 inh: inactive; Luciferase inh: inactive; NPR1 antag: inconclusive; HEK293 tox: 71µM; 3T3 cytotox: 50µM

Results for CN1CCC(Oc2ccc(C(=O)NCCc3ccccn3)cn2)CC1 ?
GPT2 inh: inactive; Luciferase inh: 40µM; NPR1 antag: inactive; HEK293 tox: inactive; 3T3 cytotox: inactive

How did Oc1cccc(-c2cc3c(cn2)NCCN(Cc2ccccc2)C3)c1 do in these assays?
GPT2 inh: inactive; Luciferase inh: inactive; NPR1 antag: inactive; HEK293 tox: inconclusive; 3T3 cytotox: inconclusive

Results for O=C1NC(=NC2CCCC2)C2(CCCN(CC3CCCCC3)C2)N1c1cccnc1 (configuration not stated) ?
GPT2 inh: inactive; HEK293 tox: inconclusive; 3T3 cytotox: 7.08µM

How did Cc1nn(-c2ccccc2)c2c1C(C(C)C)N(C1CCN(C(=O)c3ccc(C(F)(F)F)cc3)C1)C2=O (configuration not stated) do in these assays?
HEK293 tox: inconclusive; 3T3 cytotox: 15.8µM

What do the screens show for `COC[C@H]1C[C@H]2C[C@@H](O)[C@H](N(C)Cc3cccc(F)c3)[C@]2(O)CO1`?
GPT2 inh: inactive; HEK293 tox: inconclusive; 3T3 cytotox: inactive

Results for O=C(NC1CCN(c2ccnc3ccnn23)CC1)c1cc(F)ccc1Br ?
GPT2 inh: inactive; HEK293 tox: inconclusive; 3T3 cytotox: inconclusive

How did CC(=O)N1Cc2ccccc2CC2(CCN(Cc3ccncc3)C2)C1 (configuration not stated) do in these assays?
GPT2 inh: inactive; HEK293 tox: inactive; 3T3 cytotox: inactive

Results for COc1ccccc1-n1cnc2cccnc21 ?
GPT2 inh: inactive; Luciferase inh: inactive; NPR1 antag: inactive; HEK293 tox: inconclusive; 3T3 cytotox: inconclusive

How did Cc1nn(-c2ccc(C(F)(F)F)cc2)c(C)c1[C@@H]1C=C[C@@H](NC(=O)c2ccc(N(C)C)cc2)C1 do in these assays?
GPT2 inh: inactive; Luciferase inh: inconclusive; NPR1 antag: inactive; HEK293 tox: inconclusive; 3T3 cytotox: inconclusive

How did O=C(NC[C@H]1O[C@H](Cc2cc(COc3ccccc3)on2)CC[C@@H]1O)C1CCC1 do in these assays?
GPT2 inh: inactive; Luciferase inh: inactive; NPR1 antag: inactive; HEK293 tox: inconclusive; 3T3 cytotox: inconclusive

What do the screens show for `CCCCc1cc(C[C@@H]2C[C@H](NC(=O)C(C)(C)C)C2(C)C)no1`?
GPT2 inh: inconclusive; Luciferase inh: inconclusive; NPR1 antag: inactive; HEK293 tox: 71µM; 3T3 cytotox: inconclusive

How did COc1ccc(Cn2c(=O)c(C(=O)NCc3ccccc3)nc3cccnc32)cc1 do in these assays?
GPT2 inh: inactive; HEK293 tox: inconclusive; 3T3 cytotox: inconclusive

Results for O=C(Nc1ccccc1)N1CCN(c2nccc(Nc3ccccc3Cl)n2)CC1 ?
GPT2 inh: inconclusive; HEK293 tox: 50.1µM; 3T3 cytotox: inconclusive

How did COC(=O)CNC(=O)c1ccc(-c2ccc(OC)nn2)cc1Cl do in these assays?
HEK293 tox: inactive; 3T3 cytotox: inactive

What do the screens show for `Cc1cnc(C2CN(C(=O)C(C)Oc3ccccc3)C2)n1Cc1cccnc1` (configuration not stated)?
GPT2 inh: inactive; HEK293 tox: inactive; 3T3 cytotox: inactive

How did Cc1ccc(-c2cccc(CN3CCCC(N[S+](C)(=O)[O-])C3)c2)cc1Cl (configuration not stated) do in these assays?
GPT2 inh: inactive; HEK293 tox: 22.4µM; 3T3 cytotox: 28.2µM

What do the screens show for `COc1ccc(-c2noc([C@@H]3Cc4nc[nH]c4CN3Cc3ccc(NC(C)=O)cc3)n2)cc1`?
GPT2 inh: inconclusive; Luciferase inh: 35.5µM; NPR1 antag: inactive; HEK293 tox: inactive; 3T3 cytotox: inactive
